Gal4-VP16 FLuc – counter-screen for ROR gamma inhibitors: Gal4-VP16 reporter. Drosophila S2 Gal4-VP16 UAS-luciferase, luminescence, 20 h. Potency, µM (highest dose often 53.6 µM), inactives show top-dose activity, negative = inhibition, usual class: inhibitors. 310,000 tested, 3.5% active;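 further: Gal4-VP16 expression switched on by copper sulfate through the metallothionein promoter; on the % scale 0 is the no-effect control and ±100 the full control effect; nearly all actives have a fitted effect of over 50% in size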
SW480 rerep – inducers of DNA re-replication in SW480 colon cancer cells | 340,000 tested, 1.8% active | Potency, µM (highest dose often 46.1 µM), for the others: top-dose re-replication activation, actives largely listed as activators | SW480 DNA re-replication, Hoechst DNA content imaging, 48 h; further: % of control where 0% means no effect; nearly all actives have a fitted effect of over 55% in size
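Treated cells incubate 48 hr (37 C, 5% CO2), are stained 40 min with Hoechst, and nuclear fluorescence is enumerated; a rise in nuclei with high DNA signal marks re-replication.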
RORg inh – blocks mouse ROR gamma transcriptional activity. P51450. 310,000 tested, 5.4% active. Potency, µM (top dose mostly 53.6 µM), without a hit: at the highest dose activity change, negative = inhibition, actives largely listed as inhibitors. Drosophila S2 Gal4-RORgamma UAS-luciferase reporter, 20 h. AID 2551; further: on the % scale 0 is the no-effect control and ±100 the full control effect; nearly all actives have a fitted effect of over 60% in size
Target sequence (P51450 whole entry, looked up, the tested form may be a part): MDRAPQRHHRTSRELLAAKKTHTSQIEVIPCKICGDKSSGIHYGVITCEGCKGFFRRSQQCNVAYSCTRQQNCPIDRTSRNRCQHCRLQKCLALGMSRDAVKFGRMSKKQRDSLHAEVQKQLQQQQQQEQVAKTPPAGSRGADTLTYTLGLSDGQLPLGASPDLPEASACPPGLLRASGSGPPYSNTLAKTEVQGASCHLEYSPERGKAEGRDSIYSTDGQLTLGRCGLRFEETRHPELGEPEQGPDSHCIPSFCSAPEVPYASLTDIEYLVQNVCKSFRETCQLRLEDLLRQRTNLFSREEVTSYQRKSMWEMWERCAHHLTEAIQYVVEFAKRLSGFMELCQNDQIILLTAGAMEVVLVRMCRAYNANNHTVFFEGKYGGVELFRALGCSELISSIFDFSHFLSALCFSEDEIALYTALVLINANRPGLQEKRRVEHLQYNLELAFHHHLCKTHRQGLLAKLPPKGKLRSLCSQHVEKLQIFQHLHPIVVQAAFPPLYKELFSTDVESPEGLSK
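Using a luciferase readout, inhibitors were identified by reduced reporter activity in Drosophila cells coexpressing a copper-inducible Gal4–ROR gamma fusion and UAS-driven Photinus luciferase, incubated 20 hr after 700 uM copper sulfate.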
ELG1 DNA repair – ELG1-dependent DNA repair inhibition | HEK293T ELG1-luciferase reporter, luminescence, 16 h; DNA damage induced by 5-fluorouridine | Potency, µM (highest dose often 46.1 µM), inactives show at the highest dose activity change, negative = inhibition, most hits filed as inhibitors | 330,000 tested, 2.3% active | AID 504467; further: on the % scale 0 is the no-effect control and ±100 the full control effect; nearly all actives have a fitted effect of over 55% in size
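DMSO vehicle served as the neutral condition. Each well held 2,000 cells given 5-fluorouridine plus compound; after 16 hr at 37 °C/5% CO2, ONE-Glo was added and luciferase measured 30 min later.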
MCF10A rereplic – induces DNA re-replication in MCF 10a normal breast cells. MCF 10A DNA re-replication, Hoechst nuclear intensity, 48 h. Potency, µM (highest dose often 46.1 µM), inactives show at the highest dose activity, positive = re-replication, actives largely listed as activators. 350,000 tested, 2.9% active. AID 624296; further: % of control where 0% means no effect; nearly all actives have a fitted effect of over 50% in size
An asterisk follows results filed as active; ? = inconclusive; nt = not tested or not shown; [ ] = another dose, or the depositor's remark. Only some compounds are listed: those with a hit (about 10% of all), similar ones and a draw of the others. The call rests on the fitted dose curve; in most records, active means well fitted curve in the direction sought with a large enough effect; inconclusive means small, poorly fitted or top-dose-only effect, or another doubt; inactive means no such curve, though single readings can be large; an effect the other way counts as inactive or inconclusive. Potency means the concentration at half of the fitted maximal effect.

SMILES | Gal4-VP16 FLuc | SW480 rerep | RORg inh | ELG1 DNA repair | MCF10A rereplic
COc1ccccc1/C=C1\N=C(C(C)(C)C)OC1=O | -0.1% | 2.2% | 3.8% | 9.0% | 13.8%
CCOc1ccc(OCc2ccc(C(=O)Nc3ccc(Cl)cn3)o2)cc1 | ? | -0.1% | ? | 5.5% | -3.1%
OCCN1CCN(CC(O)COC(c2ccc(F)cc2)c2ccc(F)cc2)CC1 (stereo unspecified) | -6.5% | 16.4% | -0.7% | 2.0% | 23.1µM*
COCCNC(=S)N1CCc2cc(OC)c(OC)cc2C1COc1ccc(F)cc1 (stereo unspecified) | -0.6% | 15.5% | -42.7% | 16.4µM* | 1.1%
Cc1cccn2c(=O)c3cc(C(=O)NCc4ccco4)c(=N)n(C4CCCCC4)c3nc12 | 0.2% | 16.4µM* | -26.4% | ? | 23.1µM*
Cc1sc2ncnc(SCC(=O)c3ccc4c(c3)OCCO4)c2c1-c1ccccc1 | -2.7% | nt | -41.4% | 10.3µM* | 11.7%
Cc1ccc(NC(=S)NC(NC(=O)c2ccco2)C(Cl)(Cl)Cl)cc1 (stereo unspecified) | 7.08µM* | 9.3% | 11.2µM* | ? | 16.4µM*
N#Cc1ccc(CN2CC[C@@]3(CCCN(C(=O)c4cnccn4)C3)C2)cc1 | -2.5% | nt | -18.9% | nt | nt
CCOc1ccc(C(F)(F)F)cc1NC(=O)COc1ccc(C(F)(F)F)cc1[N+](=O)[O-] | 21.8% | -0.9% | 22.7% | -2.4% | 5.2%
O=C(Nc1ccc([N+](=O)[O-])cc1)C(=O)Nc1cccc(C(=O)O)c1 | 1µM* | -10.1% | 0.355µM* | ? | -6.0%
CCc1ccc(C(C)NC(=S)NC2CCCCC2)cc1 (stereo unspecified) | 3.16µM* | ? | 2.24µM* | -14.9% | ?
CCS(=O)(=O)c1nc(S(=O)(=O)c2ccc(Cl)cc2)c(N2CCc3ccccc3C2)s1 | ? | nt | 20.6% | ? | 9.5%
Cn1c(=O)n(C)c2cc(/C=N/NC(=S)NCc3ccccc3)ccc21 | ? | -8.6% | 10µM* | 27.0% | ?
CCOc1cc(S(=O)(=O)NCCCn2ccnc2)ccc1Cl | -8.0% | 7.8% | 23.8%[1.91 µM] | -6.9% | -0.8%
Cc1nc2ccc(S(=O)(=O)Nc3cccc(-c4nc5cccnc5s4)c3)cc2s1 | ? | 2.0% | ? | 3.5% | 6.51µM*
CC(=O)Nc1ccc(NC(=S)NC(=O)c2cc3ccccc3o2)cc1 | 25.3% | -5.0% | -0.5% | ? | 2.8%
CCc1ccc(C2=NN(C(C)=O)C(c3ccco3)C2)cc1 (stereo unspecified) | -7.0% | 9.0% | 2.6% | ? | ?
Cn1cc(/C=C/c2cc[n+](C)cc2)c2cc(Cl)ccc21 | -15.7% | 11.2µM* | 37.5% | ? | 13µM*
CCNC(=S)N1CCN(S(=O)(=O)/C=C/c2ccccc2)CC1 | 3.8% | 4.6% | ? | -18.4% | 0.7%
CCCCc1nc(NCCN2CCOCC2)c(C#N)c2c1COC(C)(C)C2 | 3.6% | 24.9% | 12.5% | 11.6µM* | 3.8%
COc1cccc(CCc2ccccc2OCC(CN(C)C)OC(=O)CCC(=O)O)c1 (stereo unspecified) | 6.2% | 29.9µM* | 31.0% | nt | 29.3%
Cc1ccc(NC(=O)c2cc(-c3cc(C)c(C)cc3O)n[nH]2)cc1C | 2.3% | -13.8% | -29.6% | 4.4% | 7.5%
COc1ccc(NC(=S)Nc2nc(CC(=O)Nc3ccccc3OC)cs2)cc1 | 4.47µM* | ? | 1.78µM* | ? | 20.6µM*
NS(=O)(=O)c1ccc(NC(=S)Nc2ccc(S(=O)(=O)N3CCCC3)cc2)cc1 | -2.3% | -22.9% | 3.5% | 11.8% | 22.0%
CC(=O)N1CCC2(CC1)CC(=O)c1cc(Cl)ccc1O2 | nt | 2.31µM* | nt | nt | 1.4%
SMILES | Gal4-VP16 FLuc | SW480 rerep | RORg inh | ELG1 DNA repair | MCF10A rereplic
C=CCn1c(SCCNC(C)=O)nc2cc(-c3ccccc3)sc2c1=O | 1.3% | -8.5% | ? | 1.4% | -5.2%
CC(C)(C)Cc1nc2ccccc2n1CCc1ccccc1 | 15.8µM* | 8.6% | 7.94µM* | -6.1% | ?
CCOC(=O)c1cnc2c(c(C)nn2C)c1Oc1ccccc1F | -2.4% | -13.7% | 13.9% | -10.8% | -2.4%
CCC(C)Sc1cccc(-c2nc3ccc(C)cn3c2NC2CCCCC2)c1 (stereo unspecified) | nt | -27.6%[9.22 µM] | nt | ? | ?
COc1ccc(CC(=O)O/N=C(\N)c2ccccc2)cc1OC | -0.7% | -4.7% | -27.0% | -10.9% | 10.3%
O=C(Nc1ccc(S(=O)(=O)Nc2ncccn2)cc1)C1CC(=O)N(c2ccc(Cl)cc2)C1 (stereo unspecified) | 1.5% | -5.9% | 9.2% | 0.0% | 3.6%
Cc1ccc(N(Cc2ccc(C(=O)NCCSc3ccccn3)cc2)S(C)(=O)=O)cc1C | -8.4% | 0.9% | 30.7% | 9.2µM* | 3.2%
CN(C)NC(=S)Nc1ccc(S(=O)(=O)N2CCCCC2)cc1 | 5.62µM* | -128.4% | 2.82µM* | -5.9% | -6.2%
CC(=O)Nc1ccc(OCc2ccc3c(c2)OCO3)cc1 | -9.3% | 0.3% | 26.8% | ? | -0.9%
O=C(NNS(=O)(=O)c1ccccc1[N+](=O)[O-])c1ccccc1[N+](=O)[O-] | -12.8% | 0.517µM* | -27.4% | 0.3% | -13.5%
CCOC(=O)c1sc2nc(N3CCOCC3)c3c(c2c1N)CCCC3 | -22.2% | 1.4% | -2.9%[10 µM] | -21.7% | -0.3%
CC(=O)c1ccc(NC(=S)N2CCN(c3ccccn3)CC2)cc1 | -2.7% | -2.2% | -9.0% | -10.3% | 1.4%
Cc1cccc(-c2nsc(SCC(=O)Nc3nccs3)n2)c1 | -14.3% | 18.0% | 11.2µM* | 28.0% | -0.4%
COc1ccc(OC)c(-c2nnc3n2N=C(c2ccc(OC)c(OC4CCCC4)c2)CS3)c1 | nt | 0.731µM* | nt | ? | ?
Cc1cc(C2=NNC(=NC3CCCCC3)SC2)c(C)n1-c1c(C)n(C)n(-c2ccccc2)c1=O | -27.4% | 10.8% | -7.7% | ? | 13.9%
O=S(=O)(c1ccccc1)N1N=C(c2ccc(O)cc2)CC1c1ccco1 (stereo unspecified) | 20µM* | 3.6% | -19.7% | ? | -23.4%
O=S(=O)(Nc1nc2c(s1)CCCC2)c1ccc2ccccc2c1 | 0.0% | -9.3% | 32.6% | -8.9% | ?
